# According to the supplement of paper PMC4466140:
# Columns and labels:
# Assay in all cases: SPOT peptide array binding signal intensity (averaged, normalized) (arbitrary units (background-subtracted, floor 0; scale differs between SH3 domains)); higher = stronger binding of the SH3 domain to the peptide
# [1] = target: CaNbp2
# Procedure, shortened: (§1)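 The binding signal is the normalized, background-subtracted spot intensity averaged over replicates; its arbitrary units differ between domains. It was obtained by incubating 10 μg/ml GST-fused SH3 domains from four yeast species overnight at 4°C in TBS-based blocking buffer on cellulose membranes with synthetic 15-mer peptides, cysteines replaced by serines, then detecting with anti-GST antibody, HRP anti-mouse secondary and luminol.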
# [2] = target: CaRvs167
# Procedure, shortened: as §1
# [3] = target: CaRvs167-3
# Procedure, shortened: as §1
# [4] = target: CaSho1
# Procedure, shortened: as §1
# [5] = target: CaSla1-D1-D2
# Procedure, shortened: as §1
# [6] = target: CaSla1-D3
# Procedure, shortened: as §1
# [7] = target: ScAbp1
# Procedure, shortened: as §1
# [8] = target: ScBbc1
# Procedure, shortened: as §1
# [9] = target: ScBem1-D1
# Procedure, shortened: as §1
# [10] = target: ScBzz1-D1
# Procedure, shortened: as §1
# [11] = target: ScBzz1-D2
# Procedure, shortened: as §1
# [12] = target: ScCyk3
# Procedure, shortened: as §1
# [13] = target: ScFus1
# Procedure, shortened: as §1
# [14] = target: ScHof1
# Procedure, shortened: as §1
# [15] = target: ScHse1
# Procedure, shortened: as §1
# [16] = target: ScLsb1
# Procedure, shortened: as §1
# [17] = target: ScLsb2
# Procedure, shortened: as §1
# [18] = target: ScLsb3
# Procedure, shortened: as §1
# [19] = target: ScLsb4
# Procedure, shortened: as §1
# [20] = target: ScMyo3
# Procedure, shortened: as §1
# [21] = target: ScMyo5
# Procedure, shortened: as §1
# [22] = target: ScNbp2
# Procedure, shortened: as §1
# [23] = target: ScPex13
# Procedure, shortened: as §1
# [24] = target: ScRvs167
# Procedure, shortened: as §1
# [25] = target: ScSho1
# Procedure, shortened: as §1
# [26] = target: ScSla1-D1-D2
# Procedure, shortened: as §1
# [27] = target: ScSla1-D3
# Procedure, shortened: as §1
# [28] = target: SpAbp1-D1
# Procedure, shortened: as §1
# [29] = target: SpBbc1
# Procedure, shortened: as §1
# [30] = target: SpBzz1-D1
# Procedure, shortened: as §1
# [31] = target: SpBzz1-D2
# Procedure, shortened: as §1
# [32] = target: SpCyk3
# Procedure, shortened: as §1
# [33] = target: SpHof1
# Procedure, shortened: as §1
# [34] = target: SpHof1-2
# Procedure, shortened: as §1
# [35] = target: SpHof1-3
# Procedure, shortened: as §1
# [36] = target: SpHse1
# Procedure, shortened: as §1
# [37] = target: SpLsb1
# Procedure, shortened: as §1
# [38] = target: SpLsb4
# Procedure, shortened: as §1
# [39] = target: SpMyo1
# Procedure, shortened: as §1
# [40] = target: SpNbp2
# Procedure, shortened: as §1
# [41] = target: SpPex13
# Procedure, shortened: as §1
# [42] = target: SpRvs167
# Procedure, shortened: as §1
# [43] = target: SpSla1-D1-D2
# Procedure, shortened: as §1
# [44] = target: SpSla1-D3
# Procedure, shortened: as §1
# [45] = target: AgAbp1
# Procedure, shortened: as §1
# [46] = target: AgBbc1
# Procedure, shortened: as §1
# [47] = target: AgBem1-D1
# Procedure, shortened: as §1
# [48] = target: AgBzz1-D1
# Procedure, shortened: as §1
# [49] = target: AgBzz1-D2
# Procedure, shortened: as §1
# [50] = target: AgCyk3
# Procedure, shortened: as §1
# [51] = target: AgFus1
# Procedure, shortened: as §1
# [52] = target: AgHof1
# Procedure, shortened: as §1
# [53] = target: AgHse1
# Procedure, shortened: as §1
# [54] = target: AgLsb1
# Procedure, shortened: as §1
# [55] = target: AgLsb4
# Procedure, shortened: as §1
# [56] = target: AgMyo5
# Procedure, shortened: as §1
# [57] = target: AgNbp2
# Procedure, shortened: as §1
# [58] = target: AgRvs167
# Procedure, shortened: as §1
# [59] = target: AgSho1
# Procedure, shortened: as §1
# [60] = target: AgSla1-D1-D2
# Procedure, shortened: as §1
# [61] = target: AgSla1-D3
# Procedure, shortened: as §1
# [62] = target: CaAbp1-D1
# Procedure, shortened: as §1
# [63] = target: CaAbp1-D2
# Procedure, shortened: as §1
# [64] = target: CaBbc1
# Procedure, shortened: as §1
# [65] = target: CaBem1-D1
# Procedure, shortened: as §1
# [66] = target: CaBzz1-D1
# Procedure, shortened: as §1
# [67] = target: CaBzz1-D2
# Procedure, shortened: as §1
# [68] = target: CaCyk3
# Procedure, shortened: as §1
# [69] = target: CaFus1
# Procedure, shortened: as §1
# [70] = target: CaHof1
# Procedure, shortened: as §1
# [71] = target: CaHse1
# Procedure, shortened: as §1
# [72] = target: CaLsb1
# Procedure, shortened: as §1
# [73] = target: CaLsb4
# Procedure, shortened: as §1
# [74] = target: CaMyo5
# Procedure, shortened: as §1
binder,measurement,setting,value
FYNRTAFQLPGDARV,SPOT peptide array binding signal intensity,[1],22
same,SPOT peptide array binding signal intensity,[2],≤ 0
same,SPOT peptide array binding signal intensity,[3],3.5
same,SPOT peptide array binding signal intensity,[4],11.5
same,SPOT peptide array binding signal intensity,[5],≤ 0
same,SPOT peptide array binding signal intensity,[6],≤ 0
same,SPOT peptide array binding signal intensity,[7],2.5
same,SPOT peptide array binding signal intensity,[8],3.5
same,SPOT peptide array binding signal intensity,[9],0.5
same,SPOT peptide array binding signal intensity,[10],22
same,SPOT peptide array binding signal intensity,[11],36
same,SPOT peptide array binding signal intensity,[12],20
same,SPOT peptide array binding signal intensity,[13],≤ 0
same,SPOT peptide array binding signal intensity,[14],≤ 0
same,SPOT peptide array binding signal intensity,[15],61.5
same,SPOT peptide array binding signal intensity,[16],554
same,SPOT peptide array binding signal intensity,[17],843
same,SPOT peptide array binding signal intensity,[18],≤ 0
same,SPOT peptide array binding signal intensity,[19],≤ 0
same,SPOT peptide array binding signal intensity,[20],40
same,SPOT peptide array binding signal intensity,[21],12.5
same,SPOT peptide array binding signal intensity,[22],≤ 0
same,SPOT peptide array binding signal intensity,[23],≤ 0
same,SPOT peptide array binding signal intensity,[24],≤ 0
same,SPOT peptide array binding signal intensity,[25],1
same,SPOT peptide array binding signal intensity,[26],≤ 0
same,SPOT peptide array binding signal intensity,[27],1
same,SPOT peptide array binding signal intensity,[28],≤ 0
same,SPOT peptide array binding signal intensity,[29],0.5
same,SPOT peptide array binding signal intensity,[30],86
same,SPOT peptide array binding signal intensity,[31],≤ 0
same,SPOT peptide array binding signal intensity,[32],2
same,SPOT peptide array binding signal intensity,[33],4
same,SPOT peptide array binding signal intensity,[34],1.5
same,SPOT peptide array binding signal intensity,[35],22.5
same,SPOT peptide array binding signal intensity,[36],21.5
same,SPOT peptide array binding signal intensity,[37],216
same,SPOT peptide array binding signal intensity,[38],≤ 0
same,SPOT peptide array binding signal intensity,[39],17.5
same,SPOT peptide array binding signal intensity,[40],2.5
same,SPOT peptide array binding signal intensity,[41],2
same,SPOT peptide array binding signal intensity,[42],≤ 0
same,SPOT peptide array binding signal intensity,[43],≤ 0
same,SPOT peptide array binding signal intensity,[44],0.5
LLLLFVPDSPYDPAI,SPOT peptide array binding signal intensity,[45],1
same,SPOT peptide array binding signal intensity,[46],0.75
same,SPOT peptide array binding signal intensity,[47],27
same,SPOT peptide array binding signal intensity,[48],17.5
same,SPOT peptide array binding signal intensity,[49],20.5
same,SPOT peptide array binding signal intensity,[50],3
same,SPOT peptide array binding signal intensity,[51],2370
same,SPOT peptide array binding signal intensity,[52],2.25
same,SPOT peptide array binding signal intensity,[53],277
same,SPOT peptide array binding signal intensity,[54],≤ 0
same,SPOT peptide array binding signal intensity,[55],636
same,SPOT peptide array binding signal intensity,[56],1
same,SPOT peptide array binding signal intensity,[57],63
same,SPOT peptide array binding signal intensity,[58],1.67
same,SPOT peptide array binding signal intensity,[59],212
same,SPOT peptide array binding signal intensity,[60],≤ 0
same,SPOT peptide array binding signal intensity,[61],0.5
same,SPOT peptide array binding signal intensity,[62],11
same,SPOT peptide array binding signal intensity,[63],1
same,SPOT peptide array binding signal intensity,[64],≤ 0
same,SPOT peptide array binding signal intensity,[65],≤ 0
same,SPOT peptide array binding signal intensity,[66],43.5
same,SPOT peptide array binding signal intensity,[67],19.5
same,SPOT peptide array binding signal intensity,[68],1
same,SPOT peptide array binding signal intensity,[69],5080
same,SPOT peptide array binding signal intensity,[70],66.8
same,SPOT peptide array binding signal intensity,[71],92
same,SPOT peptide array binding signal intensity,[72],1.5
same,SPOT peptide array binding signal intensity,[73],≤ 0
same,SPOT peptide array binding signal intensity,[74],6.25
same,SPOT peptide array binding signal intensity,[1],264
same,SPOT peptide array binding signal intensity,[2],15.8
same,SPOT peptide array binding signal intensity,[3],3.5
same,SPOT peptide array binding signal intensity,[4],611
same,SPOT peptide array binding signal intensity,[5],6.5
same,SPOT peptide array binding signal intensity,[6],11.5
same,SPOT peptide array binding signal intensity,[7],≤ 0
same,SPOT peptide array binding signal intensity,[8],0.25
same,SPOT peptide array binding signal intensity,[9],7
same,SPOT peptide array binding signal intensity,[10],31
same,SPOT peptide array binding signal intensity,[11],7
same,SPOT peptide array binding signal intensity,[12],37
same,SPOT peptide array binding signal intensity,[13],1060
same,SPOT peptide array binding signal intensity,[14],2.25
same,SPOT peptide array binding signal intensity,[15],662
same,SPOT peptide array binding signal intensity,[16],≤ 0
same,SPOT peptide array binding signal intensity,[17],≤ 0
same,SPOT peptide array binding signal intensity,[18],≤ 0
same,SPOT peptide array binding signal intensity,[19],1
same,SPOT peptide array binding signal intensity,[20],≤ 0
same,SPOT peptide array binding signal intensity,[21],≤ 0
same,SPOT peptide array binding signal intensity,[22],74
same,SPOT peptide array binding signal intensity,[23],0.25
same,SPOT peptide array binding signal intensity,[24],0.333
same,SPOT peptide array binding signal intensity,[25],1530
same,SPOT peptide array binding signal intensity,[26],≤ 0
same,SPOT peptide array binding signal intensity,[27],27.5
same,SPOT peptide array binding signal intensity,[28],1
same,SPOT peptide array binding signal intensity,[29],≤ 0
same,SPOT peptide array binding signal intensity,[30],26
same,SPOT peptide array binding signal intensity,[31],1.5
same,SPOT peptide array binding signal intensity,[32],25
same,SPOT peptide array binding signal intensity,[33],6.25
same,SPOT peptide array binding signal intensity,[34],5.5
same,SPOT peptide array binding signal intensity,[35],85.5
same,SPOT peptide array binding signal intensity,[36],1440
same,SPOT peptide array binding signal intensity,[37],≤ 0
same,SPOT peptide array binding signal intensity,[38],2
same,SPOT peptide array binding signal intensity,[39],3
same,SPOT peptide array binding signal intensity,[40],195
same,SPOT peptide array binding signal intensity,[41],20
same,SPOT peptide array binding signal intensity,[42],≤ 0
same,SPOT peptide array binding signal intensity,[43],3
same,SPOT peptide array binding signal intensity,[44],1
